Unmarked numbers belong to inactive results.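 The calls were made as follows: active = MAPPIT score above the 99th percentile of random reference set scores in the same batch; inactive = at or below it.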

The source of these data is the supplement of paper PMC10105736.

Assay in all cases: MAPPIT interaction score (arbitrary units); higher = stronger binary interaction signal, active = hit call of the paper
One experiment concerns Arpc3A. As to conditions: pair source set: Lit-BM-16.
In a further experiment the test system is Atg1. As to conditions: MAPPIT configuration: N-N; pair source set: Finley_Y2H.
Another experiment has as its system C15. As to conditions: MAPPIT configuration: N-N; pair source set: Lit-BS-16.
The next experiment has as its system CG12567. As to conditions: MAPPIT configuration: N-N; pair source set: Finley_Y2H.
The next experiment relates to mRpL47. As to conditions: MAPPIT configuration: N-N; pair source set: Finley_Y2H.
For the next experiment, the system named is CG14044. As to conditions: MAPPIT configuration: N-N; pair source set: Finley_Y2H.
The subject of a further experiment is CG14985. As to conditions: MAPPIT configuration: N-N; pair source set: screen_2.
Another experiment concerns CG15545. As to conditions: MAPPIT configuration: N-N; pair source set: Curagen_low_conf.
Another experiment concerns CG1607. As to conditions: MAPPIT configuration: N-N; pair source set: DPIM.
A further experiment has as its system CG1640. As to conditions: MAPPIT configuration: N-C; pair source set: screen_4.
The test system of the next experiment is Pex5. As to conditions: MAPPIT configuration: N-N; pair source set: Curagen_low_conf.
The test system of the next experiment is CG17377. As to conditions: MAPPIT configuration: N-C; pair source set: screen_4.
For the next experiment, the system named is CG32817. As to conditions: MAPPIT configuration: N-N; pair source set: screen_2.
The next experiment concerns Mst87F. As to conditions: MAPPIT configuration: N-N; pair source set: screen_2.
The subject of the next experiment is CG2120. As to conditions: MAPPIT configuration: N-C; pair source set: screen_3.
The test system of a further experiment is Odj. As to conditions: MAPPIT configuration: N-N; pair source set: screen_2.
For a further experiment, the system named is caup. As to conditions: MAPPIT configuration: N-C; pair source set: screen_3.
The test system of a further experiment is CG31406. As to conditions: pair source set: RRS.
The test system of the next experiment is Hakai. As to conditions: MAPPIT configuration: N-N; pair source set: DPIM.
The next experiment concerns Lkb1. As to conditions: MAPPIT configuration: N-N; pair source set: DPIM.
Another experiment concerns RnrS. As to conditions: MAPPIT configuration: N-N; pair source set: DPIM.
The subject of a further experiment is bai. As to conditions: MAPPIT configuration: N-N; pair source set: DPIM.
A further experiment has as its system mRpS24. As to conditions: MAPPIT configuration: N-N; pair source set: DPIM.
Another experiment relates to scf. As to conditions: MAPPIT configuration: N-N; pair source set: DPIM.
For another experiment, the system named is CG31740. As to conditions: MAPPIT configuration: N-N; pair source set: screen_2.
The next experiment deals with CG4250. As to conditions: MAPPIT configuration: N-C; pair source set: screen_4.
A further experiment relates to lms. As to conditions: MAPPIT configuration: N-N; pair source set: screen_1.
The subject of another experiment is CG3517. As to conditions: MAPPIT configuration: N-N; pair source set: screen_1.
The next experiment relates to CG3703. As to conditions: MAPPIT configuration: N-N; pair source set: Finley_Y2H.
The subject of the next experiment is CG4116. As to conditions: MAPPIT configuration: N-N; pair source set: Curagen_high_conf.
A further experiment has as its system CG44250. As to conditions: MAPPIT configuration: N-N; pair source set: screen_2.
Another experiment concerns lwr. As to conditions: MAPPIT configuration: N-N.
The subject of a further experiment is CG4619. As to conditions: MAPPIT configuration: N-N; pair source set: DPIM.
Another experiment concerns CG46385. As to conditions: MAPPIT configuration: N-N; pair source set: screen_1.
The test system of a further experiment is CG7011. As to conditions: MAPPIT configuration: N-N; pair source set: Lit-BS-16.
Another experiment deals with CG5111. As to conditions: MAPPIT configuration: N-C; pair source set: screen_3.
The test system of a further experiment is CG8173. As to conditions: MAPPIT configuration: N-N; pair source set: screen_1.
The test system of the next experiment is Vsx2. As to conditions: MAPPIT configuration: N-N; pair source set: screen_2.
The next experiment relates to CG8997. As to conditions: MAPPIT configuration: N-N; pair source set: Finley_Y2H.
The next experiment has as its system PGAP5. As to conditions: MAPPIT configuration: N-N; pair source set: Finley_Y2H.
Another experiment concerns chn. As to conditions: MAPPIT configuration: N-N; pair source set: Curagen_low_conf.
Another experiment has as its system CG9132. As to conditions: MAPPIT configuration: N-N; pair source set: Finley_Y2H.
The test system of another experiment is Src64B. As to conditions: MAPPIT configuration: N-N; pair source set: Lit-BS-16.
In another experiment the test system is Sec24CD. As to conditions: MAPPIT configuration: N-N; pair source set: Lit-BS-16.
The test system of a further experiment is Nup93-1. As to conditions: MAPPIT configuration: N-N; pair source set: Curagen_low_conf.
Another experiment has as its system apt. As to conditions: MAPPIT configuration: N-N; pair source set: Curagen_low_conf.
The subject of another experiment is su(Hw). As to conditions: MAPPIT configuration: N-N; pair source set: DPIM.
The subject of the next experiment is Reph. As to conditions: MAPPIT configuration: N-C; pair source set: Lit-BM-16.
The next experiment has as its system CG9986. As to conditions: MAPPIT configuration: N-N; pair source set: Lit-BS-16.
The next experiment relates to HP1e. As to conditions: MAPPIT configuration: N-N; pair source set: Lit-BS-16.
Another experiment deals with CkIIalpha. As to conditions: MAPPIT configuration: N-N; pair source set: Lit-BM-16.
Another experiment has as its system Prx2. As to conditions: MAPPIT configuration: N-N; pair source set: Curagen_high_conf.
Another experiment relates to D. As to conditions: MAPPIT configuration: N-N; pair source set: Finley_Y2H.
For the next experiment, the system named is CG9775. As to conditions: MAPPIT configuration: N-N; pair source set: DPIM.
A further experiment relates to Nost. As to conditions: MAPPIT configuration: N-N; pair source set: Curagen_high_conf.
The test system of the next experiment is Gmppa. As to conditions: MAPPIT configuration: N-N; pair source set: Curagen_high_conf.
A further experiment has as its system Doa. As to conditions: MAPPIT configuration: N-N; pair source set: Finley_Y2H.
A further experiment deals with Smg6. As to conditions: MAPPIT configuration: N-N; pair source set: Finley_Y2H.
The test system of the next experiment is Srp54. As to conditions: MAPPIT configuration: N-N; pair source set: Finley_Y2H.
For another experiment, the system named is pan. As to conditions: MAPPIT configuration: N-N; pair source set: Finley_Y2H.
A further experiment has as its system PAN3. As to conditions: MAPPIT configuration: N-N; pair source set: screen_1.
A further experiment concerns l(3)05822. As to conditions: MAPPIT configuration: N-N; pair source set: screen_2.
Another experiment relates to mad2. As to conditions: MAPPIT configuration: N-N; pair source set: Finley_Y2H.
In the next experiment the test system is Eno. As to conditions: MAPPIT configuration: N-N; pair source set: Lit-BM-16.
A further experiment concerns MESK2. As to conditions: MAPPIT configuration: N-N; pair source set: Lit-BS-16.
Another experiment concerns RfC3. As to conditions: pair source set: Lit-BM-16.
Another experiment concerns Mlf. As to conditions: pair source set: Lit-BM-16.
In a further experiment the test system is CG9536. As to conditions: MAPPIT configuration: N-N; pair source set: DPIM.
In another experiment the test system is Ktl. As to conditions: MAPPIT configuration: N-N; pair source set: screen_2.
The test system of the next experiment is Tina-1. As to conditions: MAPPIT configuration: N-N; pair source set: DPIM.
A further experiment concerns Nup50. As to conditions: pair source set: Lit-BM-16.
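Also: HEK293T cells with Epo stimulation, STAT-responsive firefly luciferase reporter, fold induction versus unstimulated cells divided by the larger fold induction of two negative controls lacking either bait or prey.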

Chain of bowl (chain, as listed by the source): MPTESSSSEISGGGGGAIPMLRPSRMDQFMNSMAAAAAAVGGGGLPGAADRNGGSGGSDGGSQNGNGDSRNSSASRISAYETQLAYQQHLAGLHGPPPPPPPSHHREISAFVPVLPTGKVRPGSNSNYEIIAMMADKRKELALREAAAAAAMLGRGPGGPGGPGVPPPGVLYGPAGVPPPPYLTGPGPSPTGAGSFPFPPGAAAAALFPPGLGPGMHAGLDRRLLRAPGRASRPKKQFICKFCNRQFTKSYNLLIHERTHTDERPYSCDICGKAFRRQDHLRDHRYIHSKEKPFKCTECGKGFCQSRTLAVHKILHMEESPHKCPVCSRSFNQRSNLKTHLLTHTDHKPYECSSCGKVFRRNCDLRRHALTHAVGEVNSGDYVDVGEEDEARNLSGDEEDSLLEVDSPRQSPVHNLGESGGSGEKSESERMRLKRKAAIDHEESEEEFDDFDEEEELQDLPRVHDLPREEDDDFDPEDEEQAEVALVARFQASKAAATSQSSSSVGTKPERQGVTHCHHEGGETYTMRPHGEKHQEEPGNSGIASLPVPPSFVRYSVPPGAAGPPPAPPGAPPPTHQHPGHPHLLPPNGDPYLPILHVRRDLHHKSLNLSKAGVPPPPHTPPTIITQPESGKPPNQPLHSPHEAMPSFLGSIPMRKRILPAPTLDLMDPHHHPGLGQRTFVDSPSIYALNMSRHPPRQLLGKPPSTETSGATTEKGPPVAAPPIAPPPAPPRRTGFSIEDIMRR
Chain of Hsc70-1 (chain, as listed by the source): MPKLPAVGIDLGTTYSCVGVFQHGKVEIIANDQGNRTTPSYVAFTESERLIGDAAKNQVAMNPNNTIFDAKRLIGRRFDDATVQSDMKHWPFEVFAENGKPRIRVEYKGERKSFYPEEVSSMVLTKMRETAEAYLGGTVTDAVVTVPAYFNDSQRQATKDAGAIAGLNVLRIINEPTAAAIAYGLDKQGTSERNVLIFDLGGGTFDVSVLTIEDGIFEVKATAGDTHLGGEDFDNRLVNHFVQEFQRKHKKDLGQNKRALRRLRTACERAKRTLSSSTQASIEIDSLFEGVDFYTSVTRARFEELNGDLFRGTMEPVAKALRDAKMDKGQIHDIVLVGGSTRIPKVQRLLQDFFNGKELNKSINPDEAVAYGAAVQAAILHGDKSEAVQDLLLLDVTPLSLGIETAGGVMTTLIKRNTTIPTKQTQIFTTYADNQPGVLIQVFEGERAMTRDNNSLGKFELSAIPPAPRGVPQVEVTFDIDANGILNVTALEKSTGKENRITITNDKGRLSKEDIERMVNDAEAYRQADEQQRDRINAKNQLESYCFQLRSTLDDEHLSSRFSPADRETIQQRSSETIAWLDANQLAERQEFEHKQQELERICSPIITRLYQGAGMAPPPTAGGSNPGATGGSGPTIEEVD
Chain of Gsc (chain, as listed by the source): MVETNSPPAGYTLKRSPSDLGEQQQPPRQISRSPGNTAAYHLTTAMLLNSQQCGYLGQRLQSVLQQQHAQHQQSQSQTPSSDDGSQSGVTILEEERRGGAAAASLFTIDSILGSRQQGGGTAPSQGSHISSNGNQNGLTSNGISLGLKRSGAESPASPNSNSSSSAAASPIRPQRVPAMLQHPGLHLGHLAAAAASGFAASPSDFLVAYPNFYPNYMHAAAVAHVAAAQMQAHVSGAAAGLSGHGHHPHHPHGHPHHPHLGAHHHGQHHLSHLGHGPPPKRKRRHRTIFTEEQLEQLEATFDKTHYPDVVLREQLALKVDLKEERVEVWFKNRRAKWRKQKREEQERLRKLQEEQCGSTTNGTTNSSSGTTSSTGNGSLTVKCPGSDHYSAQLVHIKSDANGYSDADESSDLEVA
Chain of dsx (chain, as listed by the source): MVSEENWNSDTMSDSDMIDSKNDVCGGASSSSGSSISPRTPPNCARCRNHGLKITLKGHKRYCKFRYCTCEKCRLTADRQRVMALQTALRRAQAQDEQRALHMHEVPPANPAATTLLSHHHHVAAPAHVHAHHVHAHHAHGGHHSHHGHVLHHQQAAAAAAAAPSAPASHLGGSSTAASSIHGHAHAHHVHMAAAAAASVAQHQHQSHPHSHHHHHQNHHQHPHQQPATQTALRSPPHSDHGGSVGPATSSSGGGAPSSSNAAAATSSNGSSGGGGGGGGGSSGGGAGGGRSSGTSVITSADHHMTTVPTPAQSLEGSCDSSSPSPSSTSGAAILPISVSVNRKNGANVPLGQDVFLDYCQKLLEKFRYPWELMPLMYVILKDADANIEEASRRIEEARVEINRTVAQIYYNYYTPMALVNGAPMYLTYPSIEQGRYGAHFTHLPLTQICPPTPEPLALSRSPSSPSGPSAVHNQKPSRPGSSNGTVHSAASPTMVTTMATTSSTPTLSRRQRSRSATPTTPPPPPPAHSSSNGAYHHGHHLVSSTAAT
Chain of SmB (chain, as listed by the source): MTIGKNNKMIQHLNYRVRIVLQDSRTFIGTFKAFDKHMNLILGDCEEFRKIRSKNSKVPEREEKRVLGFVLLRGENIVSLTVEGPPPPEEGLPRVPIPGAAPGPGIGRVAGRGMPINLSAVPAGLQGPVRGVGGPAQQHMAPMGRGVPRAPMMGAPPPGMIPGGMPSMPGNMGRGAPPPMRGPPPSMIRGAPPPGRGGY
Chain of Doa (chain, as listed by the source): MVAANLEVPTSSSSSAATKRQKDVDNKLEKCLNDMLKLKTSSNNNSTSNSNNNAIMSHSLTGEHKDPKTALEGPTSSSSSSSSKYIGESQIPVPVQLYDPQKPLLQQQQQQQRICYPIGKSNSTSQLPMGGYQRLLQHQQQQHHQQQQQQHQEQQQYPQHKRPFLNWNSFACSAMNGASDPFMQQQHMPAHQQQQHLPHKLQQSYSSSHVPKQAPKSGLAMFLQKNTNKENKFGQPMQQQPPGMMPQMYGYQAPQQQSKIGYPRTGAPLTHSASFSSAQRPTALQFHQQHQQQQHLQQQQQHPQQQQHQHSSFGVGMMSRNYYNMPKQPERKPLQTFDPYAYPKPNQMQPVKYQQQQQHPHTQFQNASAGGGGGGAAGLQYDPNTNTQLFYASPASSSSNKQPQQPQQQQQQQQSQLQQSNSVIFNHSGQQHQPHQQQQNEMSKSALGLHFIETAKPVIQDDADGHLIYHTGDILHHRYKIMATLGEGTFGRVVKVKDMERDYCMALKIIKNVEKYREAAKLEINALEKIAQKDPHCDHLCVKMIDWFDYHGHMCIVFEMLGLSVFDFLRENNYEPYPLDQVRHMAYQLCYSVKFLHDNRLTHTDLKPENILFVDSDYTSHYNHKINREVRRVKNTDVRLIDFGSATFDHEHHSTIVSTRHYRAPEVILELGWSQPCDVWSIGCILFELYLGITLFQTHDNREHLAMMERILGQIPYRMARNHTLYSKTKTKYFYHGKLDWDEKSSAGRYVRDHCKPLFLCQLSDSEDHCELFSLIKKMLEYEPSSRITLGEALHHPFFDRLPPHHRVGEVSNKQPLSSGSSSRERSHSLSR
Chain of Pen (chain, as listed by the source): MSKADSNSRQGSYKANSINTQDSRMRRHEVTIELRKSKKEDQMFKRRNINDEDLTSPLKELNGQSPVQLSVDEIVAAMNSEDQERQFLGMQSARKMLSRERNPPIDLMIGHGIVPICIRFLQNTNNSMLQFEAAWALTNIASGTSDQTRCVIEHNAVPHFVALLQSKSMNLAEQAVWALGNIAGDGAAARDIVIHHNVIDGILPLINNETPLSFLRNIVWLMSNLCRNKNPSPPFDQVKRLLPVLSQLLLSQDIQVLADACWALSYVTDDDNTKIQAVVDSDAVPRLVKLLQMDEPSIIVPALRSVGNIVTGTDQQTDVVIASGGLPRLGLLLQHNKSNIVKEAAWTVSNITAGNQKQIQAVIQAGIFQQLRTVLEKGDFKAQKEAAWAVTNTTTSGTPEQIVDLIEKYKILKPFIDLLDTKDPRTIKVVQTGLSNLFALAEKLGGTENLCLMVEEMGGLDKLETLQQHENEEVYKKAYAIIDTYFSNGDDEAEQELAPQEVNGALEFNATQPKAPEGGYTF
Chain of Acam (chain, as listed by the source): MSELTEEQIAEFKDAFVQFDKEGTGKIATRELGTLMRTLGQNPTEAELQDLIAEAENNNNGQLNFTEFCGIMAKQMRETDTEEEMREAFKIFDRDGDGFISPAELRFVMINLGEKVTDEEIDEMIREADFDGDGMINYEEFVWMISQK
Chain of Hsp70Aa (chain, as listed by the source): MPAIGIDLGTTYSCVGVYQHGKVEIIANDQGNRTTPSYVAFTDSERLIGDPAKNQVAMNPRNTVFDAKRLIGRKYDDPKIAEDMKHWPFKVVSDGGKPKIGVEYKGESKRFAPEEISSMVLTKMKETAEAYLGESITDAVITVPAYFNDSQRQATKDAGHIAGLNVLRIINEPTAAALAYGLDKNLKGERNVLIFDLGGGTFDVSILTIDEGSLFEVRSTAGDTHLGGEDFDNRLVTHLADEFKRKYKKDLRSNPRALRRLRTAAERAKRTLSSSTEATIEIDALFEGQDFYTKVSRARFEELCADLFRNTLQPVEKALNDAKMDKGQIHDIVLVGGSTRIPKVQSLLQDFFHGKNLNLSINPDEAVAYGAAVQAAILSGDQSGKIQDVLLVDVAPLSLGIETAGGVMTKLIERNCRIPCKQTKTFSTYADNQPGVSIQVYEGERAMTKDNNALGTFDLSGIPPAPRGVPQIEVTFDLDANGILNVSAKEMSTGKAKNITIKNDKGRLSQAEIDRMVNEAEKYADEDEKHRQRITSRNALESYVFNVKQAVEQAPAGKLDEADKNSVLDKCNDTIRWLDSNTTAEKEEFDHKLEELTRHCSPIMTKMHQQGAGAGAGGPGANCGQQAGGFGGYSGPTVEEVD
Chain of Arpc2 (chain, as listed by the source): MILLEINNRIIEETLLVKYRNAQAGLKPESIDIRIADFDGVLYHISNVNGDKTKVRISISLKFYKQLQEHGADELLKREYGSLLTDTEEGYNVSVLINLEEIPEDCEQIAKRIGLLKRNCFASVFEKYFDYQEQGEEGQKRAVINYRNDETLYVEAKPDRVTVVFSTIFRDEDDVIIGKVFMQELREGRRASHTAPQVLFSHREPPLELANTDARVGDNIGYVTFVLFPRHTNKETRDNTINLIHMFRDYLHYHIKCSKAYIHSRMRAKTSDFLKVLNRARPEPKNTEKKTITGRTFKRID

For the substance Arpc2, the results for the MAPPIT interaction score in the experiment with Arpc3A (MAPPIT configuration: N-C) and in the experiment with Arpc3A (MAPPIT configuration: N-N) were 2.37 and 0.165, respectively.
Rbp6: the MAPPIT interaction score with Atg1 is 0.221.
Consider bsh, for which, in the experiment with C15, the MAPPIT interaction score was 0.102.
In the case of prd, the figures for the MAPPIT interaction score in the experiment with CG12567 and with mRpL47 were 2.65 and 0.0739, respectively.
zen: the MAPPIT interaction score with CG14044 is 1.38.
For the substance Vps60, in the experiment on CG14985, the MAPPIT interaction score was 0.0854.
As to RpL23, the MAPPIT interaction score with CG15545 was 0.083.
In the case of Fmr1, the MAPPIT interaction score in the experiment with CG1607 is 0.0271.
As to Acam, the results for the MAPPIT interaction score in the experiment with CG1640 and in the experiment with Pex5 were 0.679 and 0.715, respectively.
Turning to dsx, the MAPPIT interaction score in the experiment with CG17377 was 2.14; in the experiment on CG32817, 2.31; in the experiment on Mst87F, 4.59 (active).
As to bowl, the results for the MAPPIT interaction score in the experiment with CG2120, in the experiment on Odj and in the experiment with caup were 0.273, -0.226 and -0.0689, respectively.
With Hsc70-1, the MAPPIT interaction score with CG31406 (MAPPIT configuration: N-C) was 1.43; in the experiment with CG31406 (MAPPIT configuration: N-N), -0.111; in the experiment with Hakai, 0.323; with Lkb1 it was -0.0906; in the experiment with RnrS it was 1; in the experiment with bai, -0.235. The MAPPIT interaction score in the experiment with mRpS24 is -0.169; in the experiment on scf, 1.56.
As for Gsc, the MAPPIT interaction score with CG31740 is 3.16 (active); in the experiment on CG4250, 1.43; with lms it was -0.637.
In the case of e(y)3, the MAPPIT interaction score in the experiment on CG3517 was 3.82 (active).
Turning to gsb-n, in the experiment on CG3703, the MAPPIT interaction score was 0.258.
With SmD1, in the experiment on CG4116, the MAPPIT interaction score was -0.319.
Take cher: the MAPPIT interaction score was 0.155 in the experiment on CG44250 and -0.358 with lwr (pair source set: DPIM).
Regarding pnr, the MAPPIT interaction score with CG4619 is 3.3 (active).
Turning to Poxm, the MAPPIT interaction score in the experiment on CG46385 is 1.84; with CG7011 it was 0.0698.
On to Abd-B, for which the MAPPIT interaction score in the experiment on CG5111 was 1.34.
As to otp, the results for the MAPPIT interaction score with CG8173 and with Vsx2 were -0.108 and -0.232, respectively.
Turning to lark, the MAPPIT interaction score with CG8997 was 1.37.
Regarding Dfd, the MAPPIT interaction score in the experiment on PGAP5 was 0.749.
In the case of Hsp83, the MAPPIT interaction score with chn is 0.266.
As to Gyc89Da, in the experiment on CG9132, the MAPPIT interaction score was 0.702.
Consider Pgi, for which the MAPPIT interaction score in the experiment with Src64B is -0.233.
As to Jon99Cii, in the experiment on Sec24CD, the MAPPIT interaction score was -0.28.
Hrb98DE: the values for the MAPPIT interaction score in the experiment with Nup93-1 and with apt were -0.403 and -0.399, respectively.
Consider Non1, for which the MAPPIT interaction score in the experiment with su(Hw) was 0.589.
As for mnb, the MAPPIT interaction score in the experiment on Reph is 1.38.
As for Hsp70Aa, the MAPPIT interaction score in the experiment with CG9986 was 0.269; in the experiment with HP1e, 0.126.
In the case of CkIIbeta, the MAPPIT interaction score in the experiment on CkIIalpha is 3.04 (active).
On to Srx, for which the MAPPIT interaction score in the experiment on Prx2 is -0.16.
Take RpL39: the MAPPIT interaction score in the experiment on D is -0.321.
For RpL4, the MAPPIT interaction score with CG9775 was -0.331.
Src42A: the MAPPIT interaction score in the experiment on Nost was 1.25.
Turning to Gmppb, in the experiment on Gmppa, the MAPPIT interaction score is 1.26.
For the substance Doa, the MAPPIT interaction score with Doa was 1.07; in the experiment on Smg6, 1.25; with Srp54, -1.75; in the experiment with lwr (pair source set: Finley_Y2H) it was -1.12.
Take Cdk5: the MAPPIT interaction score in the experiment on pan was -0.4.
In the case of SmB, the MAPPIT interaction score is -0.24 in the experiment on PAN3, 0.0651 in the experiment on l(3)05822 and -0.029 in the experiment with mad2.
Turning to Cyp1, the MAPPIT interaction score is 0.063 in the experiment with Eno and 0.0293 in the experiment on MESK2.
As to RfC4, the MAPPIT interaction score in the experiment on RfC3 (MAPPIT configuration: N-C) is 3.58; with RfC3 (MAPPIT configuration: N-N) it was 6.38 (active).
For DnaJ-1, the MAPPIT interaction score is 1.44 in the experiment on Mlf (MAPPIT configuration: N-C) and 0.787 in the experiment with Mlf (MAPPIT configuration: N-N).
Take Arf1: the MAPPIT interaction score in the experiment with CG9536 is 0.397; in the experiment on Ktl, 2.35; in the experiment on Tina-1, 0.274.
For the substance Pen, the MAPPIT interaction score was 0.849 with Nup50 (MAPPIT configuration: N-C) and 0.121 in the experiment on Nup50 (MAPPIT configuration: N-N).
